# Source: the supplement of paper PMC3334620
# In all, about 33,000 sequences were measured (“E-score (-0.5 to 0.5)”: median about -0.021, highest 2% from about 0.32 on). What follows is part of a selection rich in the highest values, with near analogues and random picks from the rest.
# Target: T1, Zap1 (UniProt P47043)
# T1 sequence: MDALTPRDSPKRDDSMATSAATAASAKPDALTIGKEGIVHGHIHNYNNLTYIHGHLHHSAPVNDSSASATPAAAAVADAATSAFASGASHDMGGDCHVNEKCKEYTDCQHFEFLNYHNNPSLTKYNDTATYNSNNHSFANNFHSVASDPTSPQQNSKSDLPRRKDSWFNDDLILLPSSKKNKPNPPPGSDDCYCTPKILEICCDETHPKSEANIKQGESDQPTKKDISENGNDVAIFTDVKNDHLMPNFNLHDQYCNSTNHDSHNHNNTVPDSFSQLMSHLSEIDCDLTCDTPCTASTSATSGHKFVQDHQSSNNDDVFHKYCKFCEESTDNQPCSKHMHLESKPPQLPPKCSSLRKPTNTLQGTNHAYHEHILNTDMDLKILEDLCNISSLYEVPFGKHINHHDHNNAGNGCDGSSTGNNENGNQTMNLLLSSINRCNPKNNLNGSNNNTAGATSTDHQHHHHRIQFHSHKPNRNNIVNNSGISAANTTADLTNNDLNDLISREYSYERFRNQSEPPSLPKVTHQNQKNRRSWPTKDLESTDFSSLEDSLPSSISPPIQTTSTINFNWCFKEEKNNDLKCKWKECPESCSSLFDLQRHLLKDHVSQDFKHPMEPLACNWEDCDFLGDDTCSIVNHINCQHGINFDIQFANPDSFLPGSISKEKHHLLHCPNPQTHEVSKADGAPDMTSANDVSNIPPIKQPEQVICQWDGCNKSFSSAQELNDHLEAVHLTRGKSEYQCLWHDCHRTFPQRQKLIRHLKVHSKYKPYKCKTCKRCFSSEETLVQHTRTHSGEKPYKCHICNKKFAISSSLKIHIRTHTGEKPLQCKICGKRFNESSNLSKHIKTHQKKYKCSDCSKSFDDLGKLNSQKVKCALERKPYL
# Test: PBM E-score (8-mer binding enrichment) (E-score (-0.5 to 0.5)); higher = stronger / more preferred TF binding
# Details: protein concentration: 200 nM; construct: GST-full length
# In short: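 Yeast transcription factors carrying a GST tag, as full-length proteins or DNA-binding domains, were produced by PURExpress in vitro transcription/translation. About 100-200 nM protein was applied to universal all-10-mer Agilent arrays, double-stranded by primer extension on fresh or once-stripped slides. Bound protein was detected with fluorescent anti-GST, and scans were normalised with masliner. The Universal PBM Analysis Suite gave each ungapped eight-base word, pooled with its reverse complement, an E-score, a modified Wilcoxon-Mann-Whitney statistic.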
row,Sequence,PBM E-score
1,TAGATATA,0.172
2,CACCACTA,0.22
3,CCAACCAC,0.256
4,ATTGTGGC,0.0557
5,CCTCTTCC,-0.127
6,CGTAACGA,-0.081
7,AGCAGTAT,0.0154
8,CGACGCTC,0.0879
9,CTGGTAAG,0.055
10,ATTCACTA,0.0664
11,CAGGTAAC,0.254
12,GTAACCGA,0.346
13,ATGAGGTG,0.0386
14,ACCAGGGT,0.358
15,ATTTAACA,-0.0688
16,GAAGACCC,0.236
17,ACTCGTGG,0.0689
18,AATAACAG,0.118
19,AAAACCCT,0.362
20,CCAGTGTA,-0.00071
21,AGCATTTG,-0.00877
22,CGGGTCAA,0.163
23,TCCAGCGA,-0.138
24,ACAAAAAC,0.182
25,TGGTTAAA,0.379
26,AAGGTCCT,0.123
27,CGGAGTAG,-0.149
28,AAGGTTCG,-0.0644
